Fh CTSL1 inh: Fasciola hepatica cathepsin L1 inhibitors, primary screen, counter-screen for PFM18AAP inhibitor project, biochemical, QFRET, fluorogenic peptide substrate; recombinant F. hepatica cathepsin L1, Z-Leu-Arg-MCA fluorescence; actives 0.49% (n = 300,000); inhibition, % at 5.96 µM;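 active = inhibition above the mean of all tested compounds plus 3 SD, set per screening campaign, cut at about 17% in these data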;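 also: 0% = plate median of test compound wells and 100% = 1 µM Z-Phe-Ala-diazomethylketone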
Calb FLC: C. albicans growth inhibition with fluconazole, primary screen, CaCi-2 strain, Alamar Blue fluorescence; C. albicans CaCi-2 (fluconazole-resistant clinical isolate) + fluconazole, 48 h; growth inhibition, % (test concentration not listed); actives 0.57% (n = 300,000);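 active = growth inhibition above about 58% in most replicates, limit read from the data, passing the limit was not always enough; inconclusive = exactly half the replicates above a set limit; inactive = most replicates below a set limit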;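 also: all wells also contain fluconazole at 8 µg/ml as a sub-toxic cotreatment; 0% = median of DMSO wells and 100% = median of geldanamycin control wells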
Rin1-Abl PPI inh: inhibitors of Rin1-Abl protein binding, primary screen, biochemical, TR-FRET; inhibition, % at 7.35 µM; actives 0.4% (n = 360,000); Tyrosine-protein kinase ABL1 (Homo sapiens) + Ras and Rab interactor 1 (Homo sapiens), …; in the data active = inhibition above about 5%, passing the limit was not always enough
Target sequence (P00519 whole entry, looked up): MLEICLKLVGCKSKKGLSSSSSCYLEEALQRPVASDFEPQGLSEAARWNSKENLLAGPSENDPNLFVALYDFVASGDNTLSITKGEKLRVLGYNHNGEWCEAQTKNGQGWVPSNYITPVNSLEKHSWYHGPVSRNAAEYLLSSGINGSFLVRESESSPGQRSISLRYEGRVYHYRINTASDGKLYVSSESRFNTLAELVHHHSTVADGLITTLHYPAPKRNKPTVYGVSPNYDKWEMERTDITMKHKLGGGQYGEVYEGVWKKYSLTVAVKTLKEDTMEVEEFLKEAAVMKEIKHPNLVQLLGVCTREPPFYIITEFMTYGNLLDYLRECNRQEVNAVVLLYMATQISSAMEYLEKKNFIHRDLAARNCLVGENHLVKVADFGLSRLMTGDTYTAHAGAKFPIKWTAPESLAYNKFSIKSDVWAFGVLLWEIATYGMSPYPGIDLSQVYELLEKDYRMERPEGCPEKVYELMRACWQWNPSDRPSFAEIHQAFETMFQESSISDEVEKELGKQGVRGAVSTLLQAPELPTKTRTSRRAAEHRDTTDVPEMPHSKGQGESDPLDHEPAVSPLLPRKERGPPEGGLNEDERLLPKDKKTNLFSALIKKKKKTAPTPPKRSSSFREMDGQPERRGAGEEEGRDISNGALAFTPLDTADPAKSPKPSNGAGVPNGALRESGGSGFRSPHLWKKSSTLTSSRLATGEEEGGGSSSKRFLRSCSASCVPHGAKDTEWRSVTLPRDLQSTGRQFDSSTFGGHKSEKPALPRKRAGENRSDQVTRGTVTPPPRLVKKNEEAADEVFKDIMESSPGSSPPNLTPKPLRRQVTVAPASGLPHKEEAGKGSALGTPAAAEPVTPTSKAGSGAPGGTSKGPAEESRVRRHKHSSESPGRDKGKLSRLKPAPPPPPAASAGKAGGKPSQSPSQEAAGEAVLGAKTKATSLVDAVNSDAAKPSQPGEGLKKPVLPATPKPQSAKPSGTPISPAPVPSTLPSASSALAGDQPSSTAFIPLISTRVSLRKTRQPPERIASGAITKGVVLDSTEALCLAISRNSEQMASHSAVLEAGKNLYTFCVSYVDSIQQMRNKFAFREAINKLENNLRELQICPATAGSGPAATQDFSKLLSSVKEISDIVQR
Target sequence (Q13671 whole entry, looked up): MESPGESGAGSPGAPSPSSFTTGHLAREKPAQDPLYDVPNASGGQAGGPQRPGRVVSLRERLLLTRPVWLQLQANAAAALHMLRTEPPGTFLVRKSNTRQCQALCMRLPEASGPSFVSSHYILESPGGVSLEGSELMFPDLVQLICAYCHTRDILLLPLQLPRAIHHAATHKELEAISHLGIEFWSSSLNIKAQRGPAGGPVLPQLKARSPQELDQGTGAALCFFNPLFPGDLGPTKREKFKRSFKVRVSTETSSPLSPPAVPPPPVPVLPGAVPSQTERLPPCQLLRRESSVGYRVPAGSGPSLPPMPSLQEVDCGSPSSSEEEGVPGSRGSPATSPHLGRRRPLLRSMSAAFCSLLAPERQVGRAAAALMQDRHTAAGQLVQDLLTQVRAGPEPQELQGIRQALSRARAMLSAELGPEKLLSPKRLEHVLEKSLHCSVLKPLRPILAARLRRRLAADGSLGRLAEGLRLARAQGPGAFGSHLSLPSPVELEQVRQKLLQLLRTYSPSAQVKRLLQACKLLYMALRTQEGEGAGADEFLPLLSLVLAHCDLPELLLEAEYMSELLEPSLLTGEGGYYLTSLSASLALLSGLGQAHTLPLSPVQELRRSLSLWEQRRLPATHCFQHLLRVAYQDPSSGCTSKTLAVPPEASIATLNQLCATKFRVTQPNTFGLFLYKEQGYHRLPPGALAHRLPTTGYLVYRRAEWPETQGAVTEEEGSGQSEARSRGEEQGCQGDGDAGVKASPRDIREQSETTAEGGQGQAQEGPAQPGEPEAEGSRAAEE
PfM18AAP inh: PfM18AAP inhibitors, malaria aminopeptidase, primary screen, biochemical, QFRET, recombinant enzyme. H-Glu-NHMec fluorogenic cleavage. inhibition, % at 7.35 µM. actives 1.2% (n = 290,000);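 active = inhibition above the campaign mean inhibition over all tested compounds plus 3 SD, cut at about 28% in these data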;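 also: 0% = plate median of test compound wells and 100% = 2 mM ZnCl2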
Numbers without * were called inactive; u = inconclusive; x = not tested or not shown. Hits are enriched below; roughly 2.1% of the tested compounds scored in any of these assays.

SMILES	Fh CTSL1 inh	Calb FLC	Rin1-Abl PPI inh	PfM18AAP inh
O=C(CCN=C1NS(=O)(=O)c2ccccc21)OCc1cccc(Cl)c1	0	6	6	x
O=C(CSc1ccc(Cl)cc1)Nc1nnc(-c2ccco2)o1	-2	84*	-2	x
NCCNC(=O)Cc1cccc(NC(=O)Cc2ccc(Nc3ncnc4c3ncn4[C@@H]3O[C@H](CO)[C@@H](O)[C@H]3O)cc2)c1	7	x	17*	x
Cc1cc(C)cc(NC(=O)CN2CCN(C(=O)c3cccs3)CC2)c1	x	x	4	x
O=C(NCCO)/C(=C\c1cccs1)NC(=O)c1cccs1	18*	-3	-1	1
O=C1C(Cl)=C(NCc2cccnc2)C(=O)c2ccccc21	27*	-6	-14	5
Cc1cc(SCC(=O)N/N=C/c2ccc(O)cc2O)nc2ccccc12	10	8	-5	10
CCN(c1ccccc1)c1cc2ccccc2c(=O)[nH]1	51*	8	4	23
O=C1C(Cl)=C(NCCc2ccccc2)C(=O)c2ccccc21	x	x	-7	x
CSc1ccccc1N=Cc1nc(-c2ccccc2)oc1O	8	18	-6	-18
O=C(O)c1ccc(N2C(=O)CC(SC(=Nc3ccccc3)Nc3ccccc3)C2=O)cc1 (centres undefined)	2	-5	0	1
O=C1NC2(CCCC2)C(=O)N1CC(=O)N(Cc1ccccc1)c1ccccc1	0	-2	3	x
COc1ccc(CNC(=O)CNC(=O)c2ccc(C(C)(C)C)cc2)cc1OC	1	1	0	-7
O=C1C(=C(I)I)c2ccccc2-c2ccccc21	x	x	4	x
N#Cc1nc(N2CCCCC2)nc(N2CCOCC2)n1	76*	-9	1	-1
CCOC(=O)c1c(C)[nH]c(C)c1C(=O)COC(=O)c1cc2ccccc2cc1O	5	8	0	53*
CN1CCc2c(c3c(n2C)CCN(C)C3c2ccc(F)cc2)C1c1ccc(F)cc1 (centres undefined)	-2	37	-2	-3
Cc1cccc(C(=O)NC(=S)NNC(=O)c2ccccc2Cl)c1	-2	0	-2	29*
CC(=O)Nc1ccc(S(=O)(=O)NCCC(=O)NC(C)c2cccs2)cc1 (centres undefined)	x	x	3	x
CCCCCCn1c(Br)nc2c1c(=O)n(C)c(=O)n2C	35*	-2	-2	-2
COc1ccccc1/C=C1\SC(=S)N(NS(=O)(=O)c2ccccc2)C1=O	1	91*	7	-2
Cc1cc(C)n2nc(SCCCC(=O)c3ccc(F)cc3)nc2n1	-10	18	0	2
O=C(c1cccs1)N1CCN(c2nnc(-c3ccccc3)c3ccccc23)CC1	-3	2	-3	5
C=C1c2ccccc2NC(=S)N1Cc1ccc2c(c1)OCO2	-3	10	1	32*
CCC(=O)N(c1nnc(SCC(=O)NN2C(=O)NC3(CCCCC3)C2=O)s1)C1CC1	x	x	3	x
SMILES	Fh CTSL1 inh	Calb FLC	Rin1-Abl PPI inh	PfM18AAP inh
COc1ccccc1N(CC(O)Cn1ccnc1C)S(=O)(=O)c1ccccc1 (centres undefined)	1	-14	3	-7
CCOc1ccc(Br)cc1S(=O)(=O)Nc1ncn[nH]1	-2	4	5	1
O=C(CC12CC3CC(CC(Br)(C3)C1)C2)NCc1ccccc1	-9	-1	-2	8
Cc1ccc(S(=O)(=O)N(C)c2ccc(OCC(=O)Nc3nnc(C4CC4)s3)cc2)cc1	x	63*	0	4
c1ccc(C2=Nc3ccccc3OC2)cc1	-3	-16	-5	31*
O=C(O)CCCNC(=O)CCCn1nnc2ccccc2c1=O	-2	-4	0	3
Clc1ccc(-n2ncc3c(NCc4cccnc4)ncnc32)cc1Cl	2	-10	3	-2
COc1cc(NC(=O)[C@@H]2CCCN2S(=O)(=O)c2cccc3cccnc23)cc(OC)c1OC	-2	x	-1	x
O=C(CCl)Nc1c(C(=O)Nc2ccc3c(c2)OCCO3)oc2ccccc12	58*	13	1	20
COc1ccc2nc3cccc(OC)c3nc2c1	19*	18	-4	2
Cc1occc1C(=O)Nc1ccc(Br)cc1F	-1	6	1	-12
FC(F)(F)c1cc(-c2cccs2)nc2cc(-c3cccs3)nn12	0	-4	0	-2
O=c1cc(CO)oc(CN2CCN(c3cccc(C(F)(F)F)c3)CC2)c1O	-2	-47	-2	29*
Cc1cccc2sc(N(CCN3CCOCC3)C(=O)CCS(=O)(=O)c3ccccc3)nc12	17*	3	0	x
CN(Cc1cnccn1)C(=O)C1CCC(=O)N(CCc2ccc(Cl)cc2)C1 (centres undefined)	-4	-1	3	9
COc1ccc(N(CC(=O)NN=C2CCN(C)CC2)S(=O)(=O)c2ccc(NC(C)=O)cc2)cc1	-8	4	3	-8
Cc1cc(C(=O)CCl)c(C)n1CCc1ccc(Cl)cc1	21*	-32	0	6
Cc1ccccc1Cn1nnc2c1C(=O)c1ccccc1C2=O	25*	-16	1	5
O=C1C2Sc3[nH]c(=O)sc3C(c3ccccc3)C2C(=O)N1c1ccccc1 (centres undefined)	1	u	-4	29*
O=C(CN1CCCc2ccccc21)NC(=O)NCc1ccccc1	4	-4	1	-6
[N-]=[N+]=CC(=O)CNC(=O)[C@@H](Cc1ccccc1)N1C(=O)c2ccccc2C1=O	43*	0	1	-24
COc1ccc(OC)c(NC(=O)Nc2cc(C(=O)O)ccc2C)c1	5	4	4	7
Cc1cccc2sc(NNC(=O)c3cc(-c4cccs4)nc4ccccc34)nc12	0	85*	2	31*
Cc1occc1C(=O)NNC(=S)NCc1ccccc1	17*	9	0	7
CCn1c(=O)n(CC)c2cc(N3CCCC3)c(NC(=O)c3ccc(C)c([N+](=O)[O-])c3)cc21	-5	9	5	29*
SMILES	Fh CTSL1 inh	Calb FLC	Rin1-Abl PPI inh	PfM18AAP inh
Cc1ccc(NC2CCCN(C(=O)CCC(=O)c3ccccc3)C2)cc1C (centres undefined)	x	-15	1	10
Cc1ccn2c(Nc3ccc4c(c3)OCO4)c(-c3ccc(O)cc3)nc2c1	-2	28	-3	31*
COc1ccc(NC(=O)COC(=O)C(CC(C)C)N2C(=O)C3CC=CCC3C2=O)cc1Cl (centres undefined)	52*	-6	-5	0
C=CCc1cccc(/C=N/NC(=O)CNc2ccccc2OC)c1O	2	93*	1	0
Cc1ccc2c(c1)N(CC(=O)N1CCCCC1c1cccnc1)C(=O)CO2 (centres undefined)	18*	-15	-3	-12
CCN(CC(=O)Nc1c(F)cccc1F)C(=O)CCCN1C(=O)c2cccc3cccc(c23)C1=O	x	x	-4	x
CN(c1ncnc(N)c1[N+](=O)[O-])C1CCS(=O)(=O)C1 (centres undefined)	0	-7	0	4
Cc1cc(C)n(-c2nc(SCC(=O)O)c3c4c(sc3n2)COC(C)(C)C4)n1	0	20	3	4
COc1ccc(-c2cc(C(=O)NNC(=S)NC(=O)c3c(-c4ccccc4)noc3C)[nH]n2)cc1	0	81*	-1	5
CCCC(C)NC(=O)COC(=O)c1ccc2c(c1)C(=O)N(Cc1ccco1)C2=O (centres undefined)	9	9	3	-19
COc1cc(C(=O)Oc2c(CN3CCOCC3)cc(Cl)c3cccnc23)cc(OC)c1OC	-3	94*	3	0
COc1cccc(NC=C2C(=O)OC3(CCCCC3)OC2=O)c1	19*	2	3	6

Screening results: PubChem, several laboratories
